Results reported in PubChem BioAssay (NCI).
Compounds without any hit were thinned out: in the full panel of roughly 83,000, 20% have a hit.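 Percent growth is the endpoint: 0 to 100 indicates growth inhibition (40 means 60% inhibition), 0 means no net growth, and negative values indicate cell death.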 Unmarked numbers belong to inactive results. Activity calls are given as the source filed them. Rule for the calls: active = growth percent below 10; inactive = the rest.

Tests used:
Assay in all cases: NCI-60 one-dose screen, 48 h (100 = growth as untreated, 0 = no growth, -100 = all killed)
Details in all cases: 10 µM unless noted
SR leukemia = tested on: SR leukemia
RPMI-8226 leukemia = tested on: RPMI-8226 leukemia
OVCAR-8 ovarian = tested on: OVCAR-8 ovarian
OVCAR-5 ovarian = tested on: OVCAR-5 ovarian
OVCAR-4 ovarian = tested on: OVCAR-4 ovarian
SK-OV-3 ovarian = tested on: SK-OV-3 ovarian
IGROV1 ovarian = tested on: IGROV1 ovarian
OVCAR-3 ovarian = tested on: OVCAR-3 ovarian
HS 578T breast = tested on: HS 578T breast
NCI/ADR-RES ovarian = tested on: NCI/ADR-RES ovarian

| SMILES | growth (SR leukemia) | growth (RPMI-8226 leukemia) | growth (OVCAR-8 ovarian) | growth (OVCAR-5 ovarian) | growth (OVCAR-4 ovarian) | growth (SK-OV-3 ovarian) | growth (IGROV1 ovarian) | growth (OVCAR-3 ovarian) | growth (HS 578T breast) | growth (NCI/ADR-RES ovarian) |
| --- | --- | --- | --- | --- | --- | --- | --- | --- | --- | --- |
| Cc1n(Cc2ccc3ccccc3c2)c2ccccc2[n+]1Cc1ccc2ccccc2c1 | -35.5% (active) | -57.7% (active) | -31.1% (active) | -46.4% (active) | -7.76% (active) | -18.4% (active) | -61.8% (active) | -78.1% (active) | -0.489% (active) | 82.4% |
| C[C@]12CCC(=O)C=C1CC[C@H]1[C@@H]3C[C@@H](O)[C@](O)(C(=O)CO)[C@@]3(C)C[C@H](O)[C@@]12F | 96.3% | 67.1% | 92.8% | 86.7% | 95.7% | 72.4% | 97.6% | 105% | 115% | 95.4% |
| O=C1C2C(C(=O)N1CC[Se][Se]CCN1C(=O)C3C(C1=O)[C@H]1C=C[C@@H]3C1)[C@H]1C=C[C@@H]2C1 (stereo not given in full) | 4.3% (active) | -43.7% (active) | -80.7% (active) | -15.4% (active) | -33.3% (active) | -50% (active) | -47.2% (active) | -58% (active) | -11.4% (active) | -10.9% (active) |
| COc1cc(/C=C\C(C)=N\Nc2ccccc2)ccc1O | 39.3% | 76.3% | 90.5% | 84.7% | 85.6% | 121% | 96% | 89.2% | 92.1% | 77.4% |
| COc1cc(/C=C2\SC(N3CCCCC3)=NC2=O)ccc1OCCCCCCOc1ccc(/C=C2\SC(N3CCCCC3)=NC2=O)cc1OC | 0.724% (active) | -5.76% (active) | 8.07% (active) | 40.6% | 21% | 41.9% | 19.5% | -82.9% (active) | 7.66% (active) | 0.636% (active) |
| CCOc1nc(-c2ccco2)n2nc(-c3ccco3)cc2n1 | 123% | 84.4% | 97% | 108% | 87.2% | 110% | 106% | 122% | 95.7% | 99.5% |
| O=Cc1ccccc1C(=O)O | 89.8% | 106% | 104% | 97.9% | 92.6% | 104% | 110% | 102% | 100% | 104% |
| Cc1nn2c(/C=C3/C(=O)Nc4cc(Cl)ccc43)c(-c3ccccc3)nc2s1 | 15.1% | -19.6% (active) | -25.2% (active) | 52.8% | -85.6% (active) | 73.6% | -23.5% (active) | -71.6% (active) | -0.41% (active) | 24.2% |
| COc1cc(NC(C)CCCN)c2nc(C)ccc2c1Oc1ccc(F)cc1 (stereo not given) | 60.9% | 70.3% | 77.4% | 83.4% | 62.6% | 105% | 56.2% | 71.3% | 49.7% | 77.6% |
| CCOC(=O)/C(=C/CC/C(C)=C/CC/C(C)=C/CCc1ccoc1)CC(=O)N1CCCCC1 | 19.8% | -5.3% (active) | 72.4% | 64.6% | 64.8% | 84.4% | 77.8% | 12.5% | 74.3% | 50.6% |
| CCOC(=O)C1=CCC(n2cc(C)c(=O)[nH]c2=O)O1 (stereo not given) | 94.8% | 106% | 97.9% | 113% | 105% | 109% | 86.3% | 108% | 104% | 101% |
| C[C@H](C(=O)N[C@@H](Cc1ccc(-c2ccccc2)cc1)C(=O)NC1CC(C)(C)NC(C)(C)C1)c1ccc(-c2ccccc2)c(F)c1 | -27.5% (active) | -43.6% (active) | -49.9% (active) | -48.9% (active) | -27.4% (active) | -17.1% (active) | -36.8% (active) | -92.1% (active) | -31.6% (active) | 60.4% |
| CC(NNC(=S)N1CCCCCC1)c1ccc2ccccc2n1 (stereo not given) | 34.5% | 56.1% | 18.1% | 50.3% | 30.2% | 50.9% | 19.3% | 47.4% | 78.5% | 20.8% |
| CC(C)Sc1nc(Cl)c(C#N)c(-c2ccc(F)cc2)n1 | -25.2% (active) | 78.5% | 97.1% | 99.2% | 107% | 110% | 103% | 128% | 106% | 105% |
| CN[C@@H]1C(OC2[C@H](O[C@H]3[C@H](O)[C@@H](O)[C@H](N=C(N)N)[C@@H](O)[C@@H]3N=C(N)N)OC(C)[C@]2(O)CO)OC(CO)C(O)C1O (stereo not given in full) | 102% | 103% | 103% | 102% | 111% | 112% | 105% | 116% | 112% | 105% |
